# Screening results from PubChem BioAssay.
# An excerpt weighted towards active compounds, which were near 9.2% of everything screened.
# NPC1 prom act: activates the NPC1 promoter | Huh7 NPC1 promoter luciferase reporter, 24 h | Potency, µM (top dose mostly 9.22 µM), without a hit: at the highest dose activation, most hits filed as activators | 320,000 compounds, 2.4% hits | AID 485313; note: % of control where 0% means no effect; nearly all actives have a fitted effect of over 60% in size
#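 Huh7 cells stably carrying NPC1 promoter–luciferase, plated in Opti-MEM with 10% FBS for 2 h, were exposed to compound in DMSO for 24 h at 37 °C; luciferase reagent was added for 10 min and luminescence read.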
# SMN2 splice up: SMN2 splice variant enhancement; HEK293 SMN2-luciferase splicing reporter, luminescence, 30-36 h; Potency, µM (top dose mostly 46.1 µM), for inactives: top-dose activity change, positive = activation, hits mostly activators; 210,000 compounds, 2.8% hits; AID 1458; note: % of control where 0% means no effect; nearly all actives have a fitted effect of over 55% in size
#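 HEK293 cells carry an SMN2 […]–luciferase reporter in which exon 7 inclusion puts luciferase in frame. Cells were plated 10-12 h before compound addition, then incubated 30-36 h at 37C. ONE-Glo luminescence was read; sodium butyrate at 4.5 mM final served as control.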
# Rab9 promoter act: Rab9 promoter activation | Potency, µM (highest dose often 9.22 µM), for inactives: top-dose activation, negative = inhibition, most hits filed as activators | Huh7 Rab9 promoter-luciferase reporter, luminescence, 24 h | AID 485297 | 320,000 compounds, 2.8% hits; note: % of control where 0% means no effect; nearly all actives have a fitted effect of over 60% in size
#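 Cells were plated at 1500 per well in reduced-serum medium with 10% FBS and left 2 h. Compound in DMSO was then added for 24 h at 37 °C. Reporter signal was read by luminescence after 10 min with luciferase detection reagent.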
# ELG1 DNA repair: ELG1-dependent DNA repair inhibition; 330,000 compounds, 2.3% hits; HEK293T ELG1-luciferase reporter, luminescence, 16 h; DNA damage induced by 5-fluorouridine; Potency, µM (series often up to 46.1 µM), for the others: top-dose activity change, negative = inhibition, actives largely listed as inhibitors; note: % is set by controls: 0 for no effect and ±100 for the full control effect; nearly all actives have a fitted effect of over 55% in size
#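 HEK293T cells expressing luciferase-tagged ELG1 (2,000/well) received 5-Fluorouridine plus compound or DMSO for 16 hr at 37 °C. Luciferase was read by ONE-Glo luminescence after 30 min at room temperature.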
# FLuc modulator: counter-screen for miR-21 project: firefly luciferase inhibitors or activators. Potency, µM (series often up to 57.5 µM), for the others: at the highest dose activity change, negative = inhibition, actives largely listed as inhibitors. purified FLuc, Km substrates, luminescence inhibition. AID 588342. 360,000 compounds, 6.9% hits. P08659;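 note: plate controls were vehicle for no effect and reference inhibitor for full effect; nearly all actives have a fitted effect of over 55% in size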
# Target sequence (P08659 whole entry, looked up): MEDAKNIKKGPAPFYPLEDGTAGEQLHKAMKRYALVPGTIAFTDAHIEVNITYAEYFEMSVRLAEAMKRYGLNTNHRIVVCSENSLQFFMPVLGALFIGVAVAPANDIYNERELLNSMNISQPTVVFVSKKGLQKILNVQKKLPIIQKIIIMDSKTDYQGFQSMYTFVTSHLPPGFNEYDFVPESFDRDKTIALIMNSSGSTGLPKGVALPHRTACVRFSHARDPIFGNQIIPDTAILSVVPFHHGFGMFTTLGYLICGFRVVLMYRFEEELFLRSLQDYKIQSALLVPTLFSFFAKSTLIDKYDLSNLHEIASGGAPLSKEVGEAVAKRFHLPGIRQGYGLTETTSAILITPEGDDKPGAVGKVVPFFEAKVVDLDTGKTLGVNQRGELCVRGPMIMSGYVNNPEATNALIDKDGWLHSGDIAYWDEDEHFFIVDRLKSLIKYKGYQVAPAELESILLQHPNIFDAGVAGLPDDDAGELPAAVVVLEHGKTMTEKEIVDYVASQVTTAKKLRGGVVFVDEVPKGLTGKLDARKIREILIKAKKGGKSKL
#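 Purified P. pyralis luciferase, 10 nM final, with Km-level 10 uM D-luciferin and 10 uM ATP in 50 mM Tris acetate pH 7.5, 10 mM Mg acetate, 0.01% Tween-20, 0.05% BSA; 6-point qHTS titration about 60 µM downward; luminescence read.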
# ELG1 genotox: induces genotoxicity in HEK293T cells with luciferase-tagged ELG1; Potency, µM (top dose mostly 46 µM), for inactives: at the highest dose activity change, positive = activation, hits mostly activators; HEK293T ELG1-luciferase reporter, luminescence, 16 h; 330,000 compounds, 1.3% hits; note: % of control where 0% means no effect; nearly all actives have a fitted effect of over 60% in size
#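 Screening used a luciferase reporter fused to human ELG1 in HEK293T cells. Luminescence was read on a CCD plate imager after 16 hr exposure and 30 min ONE-Glo incubation.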
# * hit, by the source's call; ? = inconclusive; / = no result shown; [ ] = remark or other dose. Calls come from the whole dose curve; as a rule, active = well fitted curve in the direction sought with a large enough effect; inconclusive = small, poorly fitted or top-dose-only effect, or another doubt; inactive = no such curve, though single readings can be large; an effect the other way counts as inactive or inconclusive. Potency is the fitted concentration of half-maximal effect.
SMILES,NPC1 prom act,SMN2 splice up,Rab9 promoter act,ELG1 DNA repair,FLuc modulator,ELG1 genotox
Cc1ccccc1-n1c(O)c(/C=N/N2CCCCC2c2cccnc2)c(=O)[nH]c1=O (stereo unspecified),-0.8%,-2.1%,-2.2%,-5.9%,-0.6%,-1.5%
COC(=O)c1cn(CCOc2ccccc2)c2ccccc12,22.0%,23.3%,2.1%,?,?,20.6µM*
c1cc(OCC2CO2)cc(OCC2CO2)c1 (stereo unspecified),/,-56.6%,/,/,/,/
CC1CCN(CC(=O)c2ccc3c(c2)OCCO3)CC1,?,12.6µM*,?,?,10.7µM*,?
CC(C)C#N,/,-15.9%,/,/,/,/
O=C(c1ccc(CNS(=O)(=O)c2ccccc2)cc1)N1CCC2(CC1)OCCO2,?,-38.2%,3.55µM*,?,?,?
C[C@@H]1CN([C@@H](C)CO)C(=O)c2cccc(NC(=O)c3ccncc3)c2O[C@@H]1CN(C)Cc1ccc(-c2ccccc2)cc1,/,/,/,1.0%,/,-1.4%
C[C@H]1CN([C@@H](C)CO)C(=O)c2cc(NC(=O)C3CCCCC3)ccc2O[C@H]1CN(C)Cc1ccc(-c2ccccc2)cc1,/,/,/,10.3µM*,/,-4.2%
CCC1C=CC=CC[C@H](C)[C@@H](O)[C@](C)(O)C(=O)[C@@H](C)[C@H](O)[C@@H](C)C(=O)[C@H](C)[C@@H](O)[C@H](C)C=CC(=O)OC2[C@@H](C)C(CC1)OC1(CC[C@@H](C)C(C[C@H](C)O)O1)[C@@H]2C (stereo partly specified),-27.9%,/,-32.9%,11.6µM*,3.8%,-35.9%
Cc1nn(-c2ccccc2)c(Cl)c1/C=N\NC(=O)c1cnccn1,16.2%,?,21.7%,?,6.01µM*,14.0%
CCOC(=O)c1c(C)n(Cc2ccccc2)c2ccc(OCC(O)Cn3nc(C)cc3C)cc12 (stereo unspecified),-0.7%,-2.3%,-8.7%,20.6µM*,0.9%,-4.8%
CC[C@@H](CO)Nc1nc(NCc2ccccc2)c2ncn(C(C)C)c2n1,-27.8%[46.1 µM],/,-39.3%[46.1 µM],/,/,/
CNC(=O)Oc1ccccc1OC(C)C,/,-3.2%,/,/,/,/
N#CC(Cl)(Cl)Cl,/,11.8%,/,/,/,/
O=C(c1ccc(CNS(=O)(=O)c2ccc(Br)cc2)cc1)N1CCC2(CC1)OCCO2,-3.0%,-31.9%,-5.8%,?,6.3%,-4.7%
O=C(O)CN1CCN(CC(=O)O)CC(=O)[O][Hg][O]C(=O)C1,/,4.7%[9.22 µM],/,/,/,/
c1ccc(OCCSc2nc3ccccc3[nH]2)cc1,?,?,28.6%,?,16.9µM*,12.6%
COc1ccc(N2CCN(Cc3nc4ccccc4[nH]3)CC2)cc1,2.3%,/,28.7%,9.0%,2.3%,15.1%
Cc1ccc(OCCOc2cccc(C=C3C(=O)NC(=O)NC3=O)c2)cc1,0.316µM*,/,0.316µM*,?,8.49µM*,2.7%
O=Cc1cn(CCCOc2ccccc2)c2ccccc12,?,-60.6%,?,?,-18.6%,-8.8%
CCCCCn1c(N)c(C(=O)NCc2cccs2)c2nc3ccccc3nc21,-7.4%,-11.7%,8.4%,?,1.7%,0.4%
Nc1c2c(nc3ccccc13)CCN(Cc1ccccc1)C2,12.2%,/,-3.2%,-0.1%,23.9µM*,-4.3%
CC1CCN(CC(=O)c2ccccc2Cl)CC1,22.7%,?,?,?,10.7µM*,?
Cc1ccc(-c2nc3ccccc3c(=O)n2-c2ccncc2)cc1,-0.6%,-7.9%,10.2%,-3.4%,-1.4%,-0.2%
CCOc1ccc(NC(=O)C(=S)NC2CCCCC2)cc1,?,?,?,?,13.5µM*,?
SMILES,NPC1 prom act,SMN2 splice up,Rab9 promoter act,ELG1 DNA repair,FLuc modulator,ELG1 genotox
Oc1ccc([C@H](O)C2CCCCN2)cc1O (stereo partly specified),/,10.6%[9.22 µM],/,/,/,/
CCC1=C(C[C@H]2NCCc3cc(OC)c(OC)cc32)C[C@H]2c3ccccc3CCN2C1,/,-4.4%[9.22 µM],/,/,/,/
CC1CN(CC(=O)c2ccccc2Cl)CC(C)O1 (stereo unspecified),-0.7%,/,-3.5%[1.84 µM],17.5%,-16.6%,1.0%
O=c1c2ccccc2nc(-c2ccc(-c3ccccc3)cc2)n1-c1ccncc1,-1.2%,-20.5%,-2.7%,?,16.9µM*,-3.6%
Cc1ccc2cc3c(ccc4ccccc43)c3c2c1CC3,/,10.4%,/,/,/,/
Cn1c(=O)cc(SCC(=O)N2CCC3(CC2)OCCO3)c2ccc(Cl)cc21,-1.3%,20µM*,-2.4%,?,1.0%,14.2%
COc1ccc(/C=N/NC(=O)c2cccc([N+](=O)[O-])c2)cc1OC,-5.9%,3.0%,0.9%,1.2%,?,-0.3%
CC[C@H](C)[C@H](NC(=O)[C@H](CCCN=C(N)N)NC(=O)[C@H](CCCN=C(N)N)NC(=O)[C@H](CC(C)C)NC(=O)[C@H](Cc1ccccc1)NC(=O)CNC(=O)CNC(=O)[C@@H](N)Cc1ccc(O)cc1)C(=O)O,/,8.7%,/,/,/,/
O=C(CSc1ccccc1)N1CCC2(CC1)OCCO2,?,12.6µM*,?,?,?,10.3µM*
O=C(CN1CCN(Cc2ccc(Cl)cc2)C1=O)N1CCC2(CC1)OCCO2,-2.0%,-7.1%,-3.2%,-8.1%,13.2%,-0.8%
NC(N)=N/N=C/c1cn(-c2ccccc2)nc1-c1cccs1,-0.1%,-13.5%,-3.1%,0.0%,4.26µM*,1.2%
COc1cc(/C=C(/C)[N+](=O)[O-])ccc1OCc1ccccc1Cl,-8.1%,-103.3%,-51.6%,?,13.5µM*,-15.8%
O=C(Nc1ccc(Br)cc1)c1cccc(S(=O)(=O)N2CCc3ccccc32)c1,/,-62.8%,/,/,3.0%,/
COCCOC(=O)c1c(N)n(Cc2ccccc2)c2nc3ccccc3nc12,-0.6%,27.4%,1.4%,18.4µM*,0.7%,-11.5%
Cc1ccc(-n2c(O)c(/C=N/NC(=O)c3ccncc3)c(=O)[nH]c2=O)cc1C,0.1%,?,-6.1%,5.6%,0.0%,4.2%
CC(C)Oc1ccc(CNC(=O)Oc2ccccc2)cc1,3.55µM*,/,3.16µM*,-2.3%,6.75µM*,5.2%
CCCOC(=O)c1c(N)n(Cc2cccs2)c2nc3ccccc3nc12,-3.2%,-5.4%,1.1%,20.6µM*,3.7%,-12.0%
Cc1ccc(C2(c3ccc(C)c(O)c3C)CCN(C)CC2)c(C)c1O,/,-5.2%[9.22 µM],/,/,/,/
Brc1cccc(-c2ccccc2)c1,/,6.8%,/,/,/,/
NC(=S)Nc1ccccc1,/,-6.0%,/,/,/,/
CC(C)OCCCNC(=O)c1c(N)n(CC2CCCO2)c2nc3ccccc3nc12 (stereo unspecified),-4.1%,-14.4%,-7.1%,9.2µM*,-2.4%,-7.7%
CC1CCCN(CC(=O)c2ccc(Cl)c(Cl)c2)C1 (stereo unspecified),-4.5%,-2.9%,-5.1%,8.5%,-3.8%,-2.0%
